Bioassay records as filed in PubChem.
Shown are actives, neighbours in structure and some others; about 5.9% of the full set was active somewhere.
ATXN viability – cell viability loss in ATXN counter-screen. S2 cells (HEK-293 line with an ATXN2-luciferase reporter) viability, CellTiter-Fluor protease fluorescence, 24 h. Potency, µM (doses to about 56.7 µM), hits mostly cytotoxic. hit rate 0.49% among 400,000. AID 651635; note: nearly all actives have a fitted effect of over 40% in size
HepG2 tox – counter-screen for TGF-b inhibitors: cytotoxicity in HepG2 cells. hit rate 0.76% among 410,000. HepG2 CAGA-GFP viability, ATP luminescence, 18 h. Potency, µM (doses to about 46.1 µM), without a hit: top-dose activity change, negative = cytotoxicity, actives largely listed as cytotoxic. AID 588856
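CellTiter-Glo luminescence gave cytotoxicity after 18 hours at 37 degrees C. The cells were HepG2 CAGA-GFP in 1% FBS DMEM, stimulated with 500 pg/mL TGF-beta after compound addition. %Activity was normalised to no-cell wells (complete cell-killing) and DMSO (no toxicity), and curves were fitted and classified.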
KB-3-1 cytotox – KB-3-1 parental cell cytotoxicity | KB-3-1 viability, CellTiter-Glo ATP luminescence, 72 h | Potency, µM (highest dose often 46.1 µM), usual class: cytotoxic | hit rate 1.4% among 400,000 | AID 1347075; note: % is set by controls: 0 for no effect and ±100 for the full control effect; nearly all actives have a fitted effect of over 60% in size
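Using CellTiter-Glo luminescence, growth of non-resistant KB-3-1 adenocarcinoma cells is assessed 72 h after pin-tool compound addition at 37 °C. Normalized responses across the concentration series yield fitted curves.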
KB-V1 cytotox – kills drug-selected multidrug resistant KB-V1 cells. KB-V1 MDR cells viability, CellTiter-Glo, 72 h. Potency, µM (doses to about 46.1 µM), actives largely listed as cytotoxic. hit rate 3.4% among 400,000. AID 1347076; note: % is set by controls: 0 for no effect and ±100 for the full control effect; nearly all actives have a fitted effect of over 60% in size
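Luminescent ATP read-out (CellTiter-Glo, 10 min) measures survival of drug-selected KB-V1 MDR cells after 72 h, 37 degrees C compound exposure. Medium: phenol-red-free DMEM, 10% FBS. Values from fitted concentration-response curves.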
ATXN2 expr inh – ATXN2 expression inhibition | HEK-293 ATXN2-luciferase reporter, luminescence, 24 h | Potency, µM (highest dose often 57 µM), for the others: at the top dose activity change, negative = inhibition, usual class: inhibitors | hit rate 0.72% among 360,000 | AID 1745845; note: % is set by controls: 0 for no effect and ±100 for the full control effect; nearly all actives have a fitted effect of over 55% in size
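qHTS (up to 57 uM final) was run with 24 h compound exposure of reporter cells at 37 °C. Each well was multiplexed: SteadyGlo luminescence measured ATXN2-luciferase expression after a fluorogenic Gly-Phe-AFC viability readout (25 uM final).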
TGFb SMAD3 inh – inhibitors of TGF-b signaling; Potency, µM (top dose mostly 46.1 µM), inactives show at the highest dose activity, negative = inhibition, hits mostly inhibitors; HepG2 CAGA-GFP TGF-b/SMAD3 reporter, GFP fluorescence, 18 h; TGF-beta stimulated, 500 pg/mL final; AID 588855; hit rate 1.2% among 410,000; note: % is set by controls: 0 for no effect and ±100 for the full control effect; nearly all actives have a fitted effect of over 65% in size
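Read-out: total well GFP (ex488/em500-530) summed from mean per-cell fluorescence. Cells: HEPG2 CAGA-GFP, 1% FBS DMEM, 18 h at 37 degrees C with 500 pg/mL final TGF-beta. Unstimulated wells served as the full-inhibition control; stimulated DMSO wells = 0%.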
The depositor's hits bear a star. Calls come from the whole dose curve; as a rule, active = well fitted curve in the direction sought with a large enough effect; inconclusive = small, poorly fitted or top-dose-only effect, or another doubt; inactive = no such curve, though single readings can be large; an effect the other way counts as inactive or inconclusive. Potency is the fitted concentration of half-maximal effect.

For Cc1ccc(C(=O)c2cn(Cc3cccc(Cl)c3)c3nc(C)ccc3c2=O)cc1 the results were ATXN viability inactive, HepG2 tox -31%, KB-3-1 cytotox inactive, KB-V1 cytotox inconclusive, ATXN2 expr inh inconclusive and TGFb SMAD3 inh -20%.
COc1ccc(C(=O)CSc2nnc(-c3ccccn3)n2Cc2ccco2)cc1 was read as ATXN viability inactive, HepG2 tox 4%, KB-3-1 cytotox inactive, KB-V1 cytotox 18µM*, ATXN2 expr inh -1% and TGFb SMAD3 inh 0%.
`COc1ccc(-c2noc(C3CCCN(C(=O)c4ccccc4OC)C3)n2)cc1OC` (stereo not given) gave ATXN viability inactive, HepG2 tox -9%, KB-3-1 cytotox inactive, KB-V1 cytotox inactive, ATXN2 expr inh 20% and TGFb SMAD3 inh 0%.
CN(C)CC/C=C1/c2ccccc2CSc2ccccc21 was read as ATXN viability inactive.
For CCCn1c(-c2cccnc2Cl)nc2cc(Cl)c(Cl)cc21 the results were ATXN viability inconclusive, HepG2 tox -10%, KB-3-1 cytotox inactive, KB-V1 cytotox 16µM*, ATXN2 expr inh -32% and TGFb SMAD3 inh -5%.
`CCc1ccc(NC(=O)c2sc3nc(C)c(Cl)c(C)c3c2NC(=O)c2ccccc2OC)cc1` gave ATXN viability inactive, HepG2 tox -13%, KB-3-1 cytotox inconclusive, KB-V1 cytotox inactive, ATXN2 expr inh -2% and TGFb SMAD3 inh 20%.
Screening COc1ccc(NC(=O)/C(C#N)=C/C=C/c2ccco2)cc1 returned ATXN viability inconclusive, HepG2 tox -54%, KB-3-1 cytotox 7.3µM*, KB-V1 cytotox 13µM*, ATXN2 expr inh -25% and TGFb SMAD3 inh inconclusive.
`Cc1cc(C)cc(CC(=O)N2CCC2(C)C(=O)NS(=O)(=O)c2cccc(F)c2)c1` (stereo not given) gave ATXN viability inactive, HepG2 tox -65%, KB-3-1 cytotox inactive, KB-V1 cytotox inactive, ATXN2 expr inh 6% and TGFb SMAD3 inh -2%.
Screening Cc1cccc(C(=O)NCc2nc(-c3ccccc3NC(=O)C3CCCO3)oc2C)c1 (stereo not given) returned ATXN viability inactive.
Screening COc1ccc(/C=N/NC(=O)c2nc(-c3ccccc3)cc(-c3ccccc3)n2)cc1O returned ATXN viability inactive, HepG2 tox -14%, KB-3-1 cytotox inconclusive, KB-V1 cytotox 16µM*, ATXN2 expr inh 1% and TGFb SMAD3 inh inconclusive.
O=C(NCc1ccco1)c1ccc(Cn2c(SCc3ccccc3F)nc3cccnc32)cc1 was read as HepG2 tox -36% and TGFb SMAD3 inh 13µM*.
`CCOc1ccccc1Nc1cc(C)nc2ccc(C)cc12` gave ATXN viability inactive, HepG2 tox -2%, KB-3-1 cytotox inconclusive, KB-V1 cytotox 12µM*, ATXN2 expr inh -23% and TGFb SMAD3 inh inconclusive.
`COc1ccc(Cl)cc1-n1nnc(-c2nsc(NC(=O)c3ccccc3Cl)n2)c1C` gave ATXN viability inactive, HepG2 tox -35%, KB-3-1 cytotox inactive, KB-V1 cytotox inactive, ATXN2 expr inh 2% and TGFb SMAD3 inh -6%.
For O=c1[nH]c(SCc2cccc(F)c2)nc2c1CCCC2 the results were ATXN viability inactive, HepG2 tox -14%, KB-3-1 cytotox inactive, KB-V1 cytotox 15µM*, ATXN2 expr inh -12% and TGFb SMAD3 inh -2%.
Screening CCC1(C2CCN(C(=O)c3ccc4ccccc4c3)CC2)NC(=O)N(CCc2scnc2C)C1=O (stereo not given) returned ATXN viability inactive.
COc1ccc(S(=O)(=O)Nc2cccc3ccccc23)cc1 was read as HepG2 tox 0% and TGFb SMAD3 inh -13%.
